Hit rate of the full screen: of about 63,000 compounds, about 1,100 (1.7%) were called active. This excerpt belongs to a sample that is enriched for actives. Entries with a potency or affinity are not part of this list. A number with no mark means an inactive call. No stated cut-off is given here; in the data, active means cytotoxicity above about 50%; inactive means the rest.

Here are results for 99 compounds from PubChem BioAssay AID430 (Sanford-Burnham Center for Chemical Genomics, 2006).

A short description of this test: HPDE-C7 pancreatic duct cell viability loss – fluorescence, HTS (AID 430).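 Further: cells exposed to compound for 48 hours before viability readout; 0% = vehicle and 100% = reference cytotoxic drug.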 The settings on record: HPDE-C7 pancreatic duct cells viability, at 10 µM, hits give high values.
Take `Cc1[nH]c2ccc(-c3nnc(SCC(=O)N4CCCc5ccccc54)o3)cc2c1C`: the cytotoxicity was -10.5%.
As to `CCC(=O)N1c2ccccc2NC2=C(C(=O)CC(c3ccco3)C2)C1c1ccco1` (centres undefined), the cytotoxicity is -3.7%.
Consider `CC(=O)Nc1nc(C)nc(-c2ccccc2)c1C(C)=O`, for which the cytotoxicity was -1.8%.
As to `COc1cc(OC)cc(-c2nnc(SCC(=O)N3c4ccccc4Sc4ccccc43)o2)c1`, the cytotoxicity is -10.6%.
Regarding `CCOC(=O)c1[nH]c(C)c(C(=O)Nc2ccc(C)c(Cl)c2)c1C`, the cytotoxicity was -20.5%.
Then `Cc1ccc(NC(=O)CSc2nnc(-c3ccco3)c(-c3ccco3)n2)cc1`, with 82.6% (active); and `O=C(C1COc2ccccc2O1)N1CCN(c2ccc(F)cc2)CC1` (centres undefined), with -9%.
For the compound `Cc1ccc(C2C(C#N)=C(N)Oc3nc(-c4ccccc4)[nH]c32)o1` (centres undefined), the cytotoxicity was -2.4%.
The figure for `CCC(C)NC(=O)c1c(N)n(/N=C/c2cccnc2)c2nc3ccccc3nc12` (centres undefined) is 41.4%; for `COc1ccc(OCC(=O)N(C)Cc2ccccc2)cc1` it is -16.7%; for `COc1ccc(C)cc1S(=O)(=O)N(CC(=O)O)c1ccccc1` it is -0.9%.
For the compound `CCN(CC)CCOc1nc(C)nc2c1oc1ccccc12`, the cytotoxicity was -0.5%.
For the compound `O=C(Nc1ccc2oc(=O)ccc2c1)c1cccnc1`, the cytotoxicity is 3%.
Then `COc1ccc(N(CC(=O)NC2CCCC2)C(=O)Cn2nnc(-c3ccc(C)cc3)n2)cc1OC`, with -4.2%; and `CC(=O)[C@@H]1[C@@H]2C(=O)N(Cc3ccccc3)C(=O)[C@@H]2C2c3ccccc3C=CN21` (some centres undefined), with 3.9%; and `Clc1ccc(-n2nnnc2-c2ccccc2)cc1`, with -17.1%.
In the case of `COc1ccc2c(C)nc(Nc3nc(C)cc(=O)[nH]3)nc2c1`, the cytotoxicity is 80.7% (active).
Then `CC1(C)Cc2c(sc3c2c(=N)n(Cc2ccco2)c(=O)n3CC(=O)Nc2ccccc2)CO1`, with 5.3%.
The figure for `CCOC(=O)CSC1=C(C#N)C(c2ccc(Cl)cc2)CC(=O)N1` (centres undefined) is -16%.
The figure for `O=C(Nc1ccc(-c2nc3ccccc3o2)cc1)c1ccc2c(c1)OCO2` is 2%; for `CCC1CCCCN1C(=O)CSc1nnc(-c2ccc(Cl)cc2)o1` (centres undefined) it is 1.2%.
On to `Cc1sc2ncnc(SCc3ccco3)c2c1C`, for which the cytotoxicity was -13.2%.
As for `CCC(c1nnnn1Cc1ccccc1)N(Cc1ccco1)Cc1cc2cc(OC)ccc2[nH]c1=O` (centres undefined), the cytotoxicity is 18%.
Then `CCCCOc1ccc(-c2c(C#N)c(N)nc(SCC(N)=O)c2C#N)cc1`, with 82.5% (active); and `O=C(Nc1scc(-c2ccc(F)cc2)c1C(=O)O)c1ccco1`, with -6.9%.
In the case of `Cc1ccc(SC(C)C(=O)NCC(C)C)cc1` (centres undefined), the cytotoxicity was -2.6%.
The figure for `CCOC(=O)c1[nH]c2ccc(OCC)cc2c1NC(=O)CN1CCN(c2ccccn2)CC1` is 8.8%.
The figure for `Cc1cc(C)n(-c2nc3c(c(=O)[nH]c(=O)n3C)n2CCc2ccccc2)n1` is 5.1%; for `C#CCSC1=C(C#N)C(c2cccs2)C(C(=O)OCC)=C(C)N1` (centres undefined) it is 53% (active).
Regarding `CCOc1ccc(C(=O)NCC2CCCO2)cc1` (centres undefined), the cytotoxicity was 1.4%.
The figure for `COc1ccc(CNC(=O)c2cc(-c3ccc(OC)c(OC)c3)on2)cc1` is 1%.
Take `COc1ccc(C2(O)CCN(Cc3nnnn3Cc3ccc(C)cc3)CC2)cc1`: the cytotoxicity was -4.4%.
For the compound `CCCOC(=O)C1C2C=CC3(CN(c4ccc(Cl)c(F)c4)C(=O)C13)O2` (centres undefined), the cytotoxicity was -15.1%.
The figure for `Clc1ccc2oc(-c3ccccc3)nc2c1` is -4.4%.
The figure for `Cc1cc(C)c2[nH]c(=O)c(CN(Cc3ccc4c(c3)OCO4)Cc3nnnn3C3CCCC3)cc2c1` is 14.9%.
Then `CCC(C)(C)n1nnnc1C(c1cc2ccc(C)cc2[nH]c1=O)N(Cc1cccnc1)Cc1ccco1` (centres undefined), with 23.4%.
With `COc1ccc(/C=N/n2cnnc2SCc2ccccc2)cc1`, the cytotoxicity is 3.5%.
Turning to `Clc1ccc2nc(CN3CCCc4ccccc43)cn2c1`, the cytotoxicity was 23.1%.
In the case of `CCc1cc2c(=O)c(-c3ccc4c(c3)OCCO4)coc2cc1OC(=O)c1ccco1`, the cytotoxicity is 56.6% (active).
With `CC(C)NC(=O)c1ccccc1NC(=O)CCS(=O)(=O)Cc1ccccc1`, the cytotoxicity was -16.4%.
Then `Cc1noc(C)c1CSc1ncnc2ccccc12`, with 4.7%.
The figure for `N#CC(C#N)=c1ccc2c(c1)N1C3=C(CCCC3)CC3CCCCC31N=2` (centres undefined) is 72% (active).
The figure for `Cc1ccc(-c2noc(CCC(=O)NCCCN3CCN(c4ccc(F)cc4)CC3)n2)cc1` is -1.5%; for `N#Cc1ccccc1Cn1c(=O)n(Cc2ccc(C(=O)NCc3ccco3)cc2)c(=O)c2ccccc21` it is 7.9%.
As to `CC1=CC(C)(C)Nc2ccc(C)cc21`, the cytotoxicity is -10.9%.
Then `COC(=O)/C(=C1/Oc2cc3c(cc2S1)OCO3)C(F)(F)F`, with -28.2%; and `O=C(O)c1ccc(NS(=O)(=O)c2ccc3c(c2)OCCO3)cc1`, with 0.3%; and `Cc1c(Cl)cccc1NC(=O)CC(C(=O)O)C1CCCO1` (centres undefined), with 7.8%.
As to `COc1ccc(NC(=O)CS(=O)CC(=O)Nc2cc(Cl)ccc2OC)cc1` (centres undefined), the cytotoxicity is -12.2%.
Consider `O=C1Nc2ccccc2C12OCCCCO2`, for which the cytotoxicity is -24.6%.
Then `CCc1nnc(NC(=O)CCN2C(=O)c3ccccc3S2(=O)=O)s1`, with -4.2%; and `CCN(C)c1ccc(/C=N\n2nnnc2N)cc1`, with 51.3% (active).
Then `CCCCCCN=CC1=C(O)C(C(=O)OC)C(C)(C)CC1=O` (centres undefined), with 20.5%.
As for `Cc1ccc(C)c(NC(=O)c2nnn(Cc3ccccc3C)c2N)c1`, the cytotoxicity was 1.7%.
`CCc1c(C)nc2ncnn2c1N1CCC(C(=O)N2CCN(c3ccc(F)cc3)CC2)CC1`: the cytotoxicity was -1.9%.
Then `Cc1ccc2c(c1)-c1c(ssc1=S)C(C)(C)N2C(=O)CSc1nncn1C`, with -1.2%.
Then `COc1ccc(C2=CC(c3ccc(OC)c(OC)c3)n3nnnc3N2)c(OC)c1` (centres undefined), with 14.7%; and `Cc1nn(C)c(C)c1S(=O)(=O)N1CCC(C(=O)NC2CCCCCC2)CC1`, with 3.3%; and `CCCc1nc(N2CCCC2)c(C#N)c2c1CCCC2`, with 51.6% (active).
`Cc1ccc(C)c(S(=O)(=O)c2c(N)n(/N=C/c3ccco3)c3nc4ccccc4nc23)c1`: the cytotoxicity was 33.6%.
Then `Cc1ccc(-n2ncc(C#N)c2/N=C/N(C)C)cc1`, with 8.6%; and `N#CC(C(=O)NCc1ccccc1)c1nc2ccccc2nc1N1CCCC1` (centres undefined), with -2%; and `CCOC(=O)CC(=O)CSc1[nH]c(=O)cc(C)c1C#N`, with -1.4%.
Then `Cn1c(=O)oc2cc(S(=O)(=O)N3CCCC(C(=O)NCc4cccs4)C3)ccc21` (centres undefined), with -3.9%; and `Cc1ccc2[nH]c(=O)c(CN(Cc3ccccc3)Cc3nnnn3C3CCCC3)cc2c1`, with 39.3%; and `CN1CCN(S(=O)(=O)c2ccc(NC(=O)c3cccs3)cc2)CC1`, with -7.7%.
Then `COc1ccccc1-c1nnc(NC(=O)c2ccccc2F)o1`, with 4.8%; and `Cc1ccc2nc(SCCC#N)nc(C)c2c1`, with -10.1%; and `CCCC(=O)Nc1nc2ccc3nc(C)sc3c2s1`, with 9.8%.
Turning to `Cc1nnc2sc(-c3cccc(NC(=O)c4ccc(-c5cccc(Cl)c5)o4)c3)nn12`, the cytotoxicity is 0.6%.
Then `CC1(C)CC(n2c(NCCO)nc3c(c2=O)C2(CCCC2)Cc2ccccc2-3)CCO1` (centres undefined), with 56.4% (active); and `Cc1cc(C)nc(NS(=O)(=O)c2ccc(NC(=O)CCCN3C(=O)c4ccccc4C3=O)cc2)n1`, with 1.9%; and `Cc1ccc(S(=O)(=O)C2(S(=O)(=O)c3ccc(C)cc3)CCCC2)cc1`, with 54.6% (active).
The figure for `CCc1ccc(-c2nc(CN3CCC(C(=O)N4CCN(c5ccccn5)CC4)CC3)c(C)o2)cc1` is 26.2%.
Then `O=C(NCc1ccco1)C1CCCCN1S(=O)(=O)c1ccc(F)cc1` (centres undefined), with -4.3%; and `COc1cc(C(=O)N2CCN(c3ccc(C)cc3C)CC2)cc(OC)c1OC`, with 53.4% (active); and `COc1ccccc1C(=O)Nc1nnc(-c2ccc(F)cc2)o1`, with 4.1%.
With `O=S(=O)(c1ccccc1Cl)N1CCCC(c2nc(-c3cccnc3)no2)C1` (centres undefined), the cytotoxicity was 2%.
The figure for `CC(C)c1nnc(NC(=O)CCC(=O)Nc2ccc(F)cc2)s1` is 6.6%; for `c1ccc(Nc2nc(N3CCOCC3)nc(N3CCOCC3)n2)cc1` it is 3.2%; for `Cc1cc(C)cc(N2CCCn3c2nc2c3c(=O)n(CC(=O)OCc3ccccc3)c(=O)n2C)c1` it is 26.4%.
As for `COc1ccccc1N1CCN(c2nc(-c3ccccc3)cc(C(F)(F)F)n2)CC1`, the cytotoxicity is 10.1%.
Then `CCC(C)Oc1cccc(C(=O)Nc2ccccc2N2CCOCC2)c1` (centres undefined), with 1.7%; and `COc1ccc(C(C)=O)cc1COC(=O)c1c(C)noc1C`, with 7.1%.
The figure for `N#Cc1c(NCCCO)nc(-c2ccccc2)c2c1CCCC2` is 38.6%.
The figure for `CCc1nnc(NC2=NCCC2)s1` is -21.5%; for `CC1CCCCN1S(=O)(=O)c1ccc(C(=O)Nc2nnc(-c3ccccc3Cl)o2)cc1` (centres undefined) it is 57.4% (active); for `CCOC(=O)C1=C(c2ccccc2)NC(SCC(=O)Nc2ccc(C)cc2)=C(C#N)C1c1ccco1` (centres undefined) it is 10.3%.
Turning to `CCc1nnc(NC(=O)c2ccc(S(=O)(=O)N3CCCCC3C)cc2)s1` (centres undefined), the cytotoxicity was -15%.
Then `Cc1ccc(Cl)cc1N1CCN(Cc2nc3c(c(=O)[nH]c(=O)n3C)n2Cc2ccccc2F)CC1`, with 112% (active); and `COC(=O)c1ccc2c(c1)N(Cc1nc(-c3ccc(Cl)cc3)oc1C)C(=O)C1CCCN21` (centres undefined), with -1.4%.
Then `COc1ccc(NC(C)=O)cc1NC(=O)CSc1nnc(-c2ccccc2)n1N`, with -1.2%; and `CCCCCCOC(=O)C(C#N)c1nc2ccccc2nc1N1CCCCC1` (centres undefined), with -47.4%; and `CCCCn1c(=O)[nH]c2ccccc21`, with 9.9%.
Consider `O=C(COc1ccc(Cl)cc1Cl)NCCCn1ccnc1`, for which the cytotoxicity was -3.9%.
Consider `COc1ccc(CCC(C(O)C(F)(F)F)S(=O)c2ccccc2)cc1` (centres undefined), for which the cytotoxicity is -3.4%.
As for `COC(=O)c1ccccc1NC(=O)Cn1cc2c(n1)CCC(C)C2` (centres undefined), the cytotoxicity is -7.1%.
Then `O=C1CC(N2CCN(C3CC(=O)N(CCc4ccccc4)C3=O)CC2)C(=O)N1CCc1ccccc1` (centres undefined), with -9.9%.
Then `Cc1ccc(N(CC(=O)NC2CCCCCC2)S(=O)(=O)c2c(C)nn(C)c2C)cc1`, with 3.4%.
